# PubChem BioAssay AID1452 (National Center for Advancing Translational Sciences (NCATS), 2008)
# In all, about 150,000 compounds went through this assay and about 190 (0.13%) were called active. Roughly 2% stayed inconclusive and do not appear here. Calls come from the whole dose curve; as a rule, active = well fitted inhibition curve with a large enough effect; inconclusive = small, poorly fitted or top-dose-only effect; inactive = flat fitted curve, though single readings scatter. The entries come from a sample that favours actives as a whole.
# Molecular target: Polyunsaturated fatty acid lipoxygenase ALOX12 (Homo sapiens) (UniProt P18054)
# Sequence (P18054 whole entry, looked up): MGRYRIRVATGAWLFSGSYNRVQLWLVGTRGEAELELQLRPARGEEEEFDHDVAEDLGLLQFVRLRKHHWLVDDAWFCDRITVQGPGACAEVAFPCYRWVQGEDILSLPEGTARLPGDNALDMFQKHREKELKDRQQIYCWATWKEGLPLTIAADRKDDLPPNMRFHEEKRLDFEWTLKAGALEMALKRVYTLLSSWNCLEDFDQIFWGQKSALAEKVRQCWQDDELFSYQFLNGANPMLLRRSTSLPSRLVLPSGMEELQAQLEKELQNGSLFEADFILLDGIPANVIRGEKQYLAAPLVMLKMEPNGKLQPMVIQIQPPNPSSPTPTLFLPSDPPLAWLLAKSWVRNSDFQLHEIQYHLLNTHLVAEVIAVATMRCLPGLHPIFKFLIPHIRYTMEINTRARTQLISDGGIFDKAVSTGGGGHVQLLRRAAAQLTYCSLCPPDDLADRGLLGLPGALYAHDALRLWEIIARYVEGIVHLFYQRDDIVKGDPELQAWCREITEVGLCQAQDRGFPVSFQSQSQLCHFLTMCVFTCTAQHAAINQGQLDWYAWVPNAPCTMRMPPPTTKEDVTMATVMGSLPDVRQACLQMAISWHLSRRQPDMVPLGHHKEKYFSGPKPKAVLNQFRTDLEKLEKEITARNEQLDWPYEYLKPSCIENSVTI
# Assay: qHTS Assay for Inhibitors of 12-hLO (12-human lipoxygenase); note: nearly all actives have a fitted effect of over 55% in size
# Settings: purified 12-hLO, xylenol orange hydroperoxide absorbance; series mostly up to 57.1 µM; activity change, negative = inhibition: at the top concentration
# From the text: Assay Provider: Holman, T.R., University of California, Santa Cruz Screening Center PI: Austin, C.P. Screening Center: NIH Chemical Genomics Center [NCGC] Human lipoxygenase 12hLO is a member of the closely related lipoxygenase family of enzymes which catalyze the site-specific oxidation of arachidonic acid to various hormone precursor molecules and as such is a candidate for drug development in a variety of disease areas, such as cancer and inflammation. Inhibition of 12hLO activity was screened by utilizing arachidonic acid as a substrate. The extent of hydroperoxide product formation was measured by a secondary chromogenic reaction in which xylenol orange (XO, Sigma-Aldrich, cat. number 39,818-7) reacts with the ferric ions produced from the reaction between the hydroperoxide and ferrous ions. The Fe(III)-XO complex is characterized with red-shifted absorbance at 560 nm. A purified preparation of human 12hLO was supplied by Professor Ted Holman, University of California, Santa Cruz.
# Assay Protocol: Buffer: 25 mM Hepes pH 7.0, 0.01% Triton X-100. Reagents/Controls: Buffer in columns 3 and 4 as negative control (no enzyme). Substrate solution: 40 uM arachidonic acid (Sigma-Aldrich, St. Louis, MO) final concentration dispensed throughout the plate. Enzyme: 150 nM 12hLO final concentration in columns 1, 2, 5-48. Column 1 is neutral (100% activity). Column 2 contained pin-transferred titration of NDGA (nordihidroguaiaretic acid, Sigma-Aldrich, N 5023, top concentration 20 mM in DMSO, then 1:3 dilution in duplicate). (Dilution factor: 23 nL into 4 uL.) Chromogenic detection reagent (divalent iron/xylenol orange, Fe-XO): 200 uM xylenol orange plus 300 uM ferrous ammonium sulfate prepared freshly in 50 mM sulfuric acid. Assay Steps: Three uL of enzyme were dispensed to 1536-well Greiner black clear bottom plates. Compounds and controls (23 nL) were transferred via Kalypsys PinTool. The plates were incubated for 15 min at room temperature, and then 1 uL of substrate solution was added to start the reaction. After room temperature incubation for 30 minutes, 4 uL of Fe-XO solution was added to each well and the plates were incubated for 30 min. The absorbance at 405 and 573 nm were measured using ViewLux (Perkin-Elmer) High-throughput CCD imager and absorbance protocol settings. The 573-to-405 absorbance ratio was used to compute reaction progress.
# % is set by controls: 0 for no effect and ±100 for the full control effect; potency is the fitted concentration of half-maximal effect.
Compound,"activity change, negative = inhibition",Potency
CCOC(=O)C1=C(NC(=S)NC(=O)c2ccccc2)c2ccccc2CC1(C)C,–,25.1 µM (active)
CCCCC[C@H](O)/C=C/[C@@H]1[C@@H](CC(=O)CCC(=O)O)[C@@H](O)C[C@H]1O,1.55% (inactive),–
S=C(NCc1ccc(Cl)cc1)NC12CC3CC(CC(C3)C1)C2,–,22.4 µM (active)
CNC(=O)NC(=O)C(OC(=O)c1cccc(S(=O)(=O)N2CCCCC2)c1)c1ccccc1 (stereo not drawn),2.13% (inactive),–
Cc1ccc(S(=O)(=O)Nc2nc(C)cc(N/N=C/c3ccc(O)cc3)n2)cc1,-3.75% (inactive),–
COc1cc(CCC(=O)OCC(=O)Nc2cccc(S(N)(=O)=O)c2)cc(OC)c1OC,3.81% (inactive),–
Cc1nc(-c2ccccc2)cn2c1nc1ccccc12,0.637% (inactive),–
CC(C)CCN1C(=O)c2ccc(C(=O)Nc3cccc(S(N)(=O)=O)c3)cc2C1=O,3.13% (inactive),–
CCCCC/C=C\C/C=C\CCCCCCCCCC(N)=O,1.17% (inactive),–
O=C(/C=C/c1ccc([N+](=O)[O-])cc1)NCCSCc1ccco1,-1.35% (inactive),–
Cc1cc(C)cc(OCC(=O)NNC(=O)CCN2C(=O)c3ccccc3C2=O)c1,-4% (inactive),–
COC(=O)CCCC1=CC2=C(c3ccccc3)C(=O)C(C)(OC(=O)C3CCCC3)C(=O)C2=CN1c1ccc(OC)cc1 (stereo not drawn),-9.71% [at 11.4 µM] (inactive),–
COc1cc(OC)c2c(c1)OC(=O)CC2c1cc(OC)c(OC)c(OC)c1 (stereo not drawn),-5.58% [at 0.00818 µM] (inactive),–
CCOC(=O)c1c(NC(=O)C(C)Sc2c[nH]c3ccccc23)sc2c1CCC2 (stereo not drawn),-1.99% (inactive),–
COc1cc(NC(=S)NCCSc2ccc(C)cc2)cc(OC)c1,–,20 µM (active)
N=C1/C(=C/c2cccn2-c2cccc([N+](=O)[O-])c2)C(=O)N=C2SC=CN12,-1.46% (inactive),–
COC(=O)C1=C(C(=O)OC)[C@@H]2N(Cc3ccccc3)c3ccccc3[C@@]23C[C@@H](C(=O)OC)N(S(=O)(=O)c2ccc(C(F)(F)F)cc2)C3=N1,-1.93% [at 11.4 µM] (inactive),–
CC[C@@]12C=C(/C=C/c3ccccc3)[C@](CC)(C1)[C@H](c1ccccc1)CC2=O,5.59% (inactive),–
O=C(NCc1cccs1)c1ccc(Br)o1,8.12% (inactive),–
CCOC(=O)C1C/C(=C\C(C)=O)c2cccc(C(F)(F)F)c2O1 (stereo not drawn),-1.22% [at 0.00818 µM] (inactive),–
CC(C)(C)C1CCC(=NNC(=O)c2ccc(Br)o2)CC1 (stereo not drawn),7.26% (inactive),–
Cc1nc2ccccc2c(=O)n1CCCn1ccnc1,-0.99% (inactive),–

Compound,"activity change, negative = inhibition",Potency
Cc1ccc(S(=O)(=O)N2CCC(=O)N([C@H](COCc3ccccc3)Cc3ccccc3)CC2)cc1,0.261% [at 0.00818 µM] (inactive),–
C=CC(=O)c1ccc2ccccc2c1,–,2.51 µM (active)
CC1=C(/C=C/C(C)=C/C=C/C(C)=C/C=C/C=C(C)/C=C/C=C(C)/C=C/C(=O)[C@]2(C)C[C@@H](O)CC2(C)C)C(C)(C)C[C@H](O)C1,-3.45% [at 0.00818 µM] (inactive),–
CC(=O)NNC1=Nc2ccccc2N(C)C(C)C1 (stereo not drawn),1.24% (inactive),–
COC(=O)Cc1ccc(NC(=S)NCc2ccc(Cl)cc2)cc1,-16.8% (inactive),–
COC(=O)C1=C(C(=O)OC)[C@@H]2N(C)c3ccccc3[C@@]23C[C@@H](C(=O)OC)N(S(=O)(=O)c2ccc(Br)cc2)C3=N1,2.4% [at 11.4 µM] (inactive),–
CC(C)Oc1ccc(CCc2n[nH]c(=S)n2Cc2ccccc2)cc1,–,31.6 µM (active)
COCCNC(=O)c1ccc(N2CCC3(CC2)OCCO3)c([N+](=O)[O-])c1,3.27% (inactive),–
COC(=O)CC1c2ccccc2C(Cc2ccc(OC)cc2)=C(C)N1C(=O)OC (stereo not drawn),2.48% [at 11.4 µM] (inactive),–
Cc1ccccc1NC(=S)Nc1cccc([N+](=O)[O-])c1,4.55% (inactive),–
O=C(OC1CCOC1=O)c1cccc(S(=O)(=O)Nc2ccc(F)cc2)c1 (stereo not drawn),1.87% (inactive),–
CCCCCCCC[C@@H](O)/C=C/C=C/C=C\[C@@H](O)CCCC(=O)O,-1.41% (inactive),–
O=C(Cc1ccccc1)NC(=S)Nc1ccc(N2CCCCC2)cc1,-4.31% (inactive),–
CCS(=O)(=O)Nc1cccc(-c2cc(-c3ccccc3)c3cc(C)ccc3n2)c1,1.99% (inactive),–
CC(=O)CCC(=O)c1ccc2ccccc2c1,-1.87% (inactive),–
COc1ccc(-c2nc3c(c4c2C[C@H](c2ccccc2)OC4)CN(C(=O)c2cccnc2)CC3)c(C)c1,1.97% [at 11.4 µM] (inactive),–
COc1ccc(-n2c(C)cc(C(=O)COC(=O)c3cc(OC)c(OC)cc3NC(=O)c3cccs3)c2C)cc1,1.19% (inactive),–
C=C1C2C[C@H](O)C(C)(C)[C@@]2(O)[C@H](O)C[C@]23C[C@@](C)(O)[C@H](CC[C@H]12)[C@H]3O (stereo partly drawn),-0.156% (inactive),–
CCCCC/C=C\C/C=C\CCCCCCCCCC(=O)NCC(=O)O,0.691% (inactive),–
Cc1nn(-c2ccccc2)c(C)c1/C=N/NC(=O)CSc1nc2ccccc2c(=O)n1-c1ccccc1,-0.304% (inactive),–
CC(=O)c1ccc(NC(=S)NC(=O)CC(C)C)cc1,1.05% (inactive),–
COc1ccc(-c2nc3c(c4c2C[C@H](c2ccccc2)OC4)CN(C(=O)c2ccco2)CC3)c(C)c1,3.56% [at 11.4 µM] (inactive),–

Compound,"activity change, negative = inhibition",Potency
COc1cc(-c2cc(C(=O)OCC(=O)Nc3ccc4c(c3)OCO4)c3ccccc3n2)cc(OC)c1OC,1.97% (inactive),–
COC(=O)c1c(NC(=O)CN2C(=O)NC(CCc3ccccc3)C2=O)sc2c1CCCCC2 (stereo not drawn),-1.26% (inactive),–
COc1ccccc1OCC(=O)OCn1c(SC)nnc(C)c1=O,-0.32% (inactive),–
Cc1ccc(C2=NN(C(=O)CSc3nc(N)cc(N)n3)C(c3ccco3)C2)cc1 (stereo not drawn),-1.7% (inactive),–
NC(=O)c1ccccc1N=Cc1ccc2ccccc2c1,-0.382% (inactive),–
CCOC(=O)c1cnc2ccc(F)cc2c1Nc1ccc2c(c1)OCCO2,-1.08% (inactive),–
CCCc1cc(-c2n[nH]c(=S)n2Cc2ccccc2)cs1,-10.4% (inactive),–
C=CCn1c2ccccc2c2nnc(SCc3[nH]c(=O)[nH]c3C(=O)CCCCC(=O)OCC)nc21,-6.15% (inactive),–
Cc1ccc(C(=O)COC(=O)CCN2C(=O)C3C4CC(C(Br)C4Br)C3C2=O)cc1 (stereo not drawn),-1.03% (inactive),–
Cc1ccnc(N2CCC(C(=O)NC3CCCCCC3)CC2)n1,-2.17% (inactive),–
O=C(COC(=O)[C@H](Cc1ccccc1)NC(=O)c1cccs1)Nc1cc(F)ccc1F,-0.944% (inactive),–
O=[N+]([O-])c1ccccc1SNc1ccccn1,2.54% (inactive),–
COc1ccc(-n2c(=S)[nH]c3sc4c(c3c2=O)CCc2ccccc2-4)cc1,1.84% (inactive),–
COc1ccc(-c2nc3c(c4c2C[C@H](c2ccccc2)OC4)CN(C(=O)C2CC2)CC3)c(C)c1,-3.7% [at 11.4 µM] (inactive),–
COc1ccc([N+](=O)[O-])cc1NC(=O)C(C)OC(=O)C1c2ccccc2Oc2ccccc21 (stereo not drawn),-0.718% (inactive),–
COc1ccc(-c2c(C)cc3oc(=O)cc(-c4ccccc4)c3c2C)cc1OC,-1.07% [at 0.00818 µM] (inactive),–
Cc1ccccc1C(CC(=O)c1cccs1)C(C#N)C#N (stereo not drawn),-3.86% (inactive),–
COC(=O)c1c(NC(=O)COC(=O)[C@@H](NS(=O)(=O)c2ccccc2)C(C)C)sc2c1CCC2,-1.84% (inactive),–
N#C/C(=C/c1ccc(N2CCCCC2)o1)C(=O)NCCc1c[nH]c2ccccc12,-7.08% (inactive),–
O=c1cc(CN2CCN(S(=O)(=O)/C=C/c3ccccc3)CC2)c2ccc(O)cc2o1,-3.24% (inactive),–
O=C(Nc1ccc(N2C(=O)c3cccc4cccc(c34)C2=O)cc1)c1ccc(N2CCCCC2)c([N+](=O)[O-])c1,-0.132% (inactive),–
COc1cccc(CC(=O)N2CCc3nc(COc4ccccc4)c4c(c3C2)CO[C@@H](C)C4)c1,-2.68% [at 11.4 µM] (inactive),–

Compound,"activity change, negative = inhibition",Potency
CCOC(=O)C1=C(C)c2ccccc2OC1(C)C(=O)OCC (stereo not drawn),-0.153% [at 0.00818 µM] (inactive),–
COc1ccc(Cl)cc1NC(=O)CNc1ccccc1F,-1.57% (inactive),–
CCCCCCCC/C=C\CCCCCCCC(=O)NCC(=O)O,3.9% (inactive),–
O=C(Cn1cnc2ccccc21)N/N=C/c1ccco1,-2.72% (inactive),–
O=C(CN1C(=O)c2cccc3cccc(c23)C1=O)N1CCCCC1,-0.677% (inactive),–
CC(=O)c1ccc2c(ccc3ccccc32)c1,-1.61% (inactive),–
CC(NC(=O)CCC(=O)N1CCN(S(=O)(=O)c2ccc(Cl)cc2)CC1)c1ccccc1 (stereo not drawn),-1.88% (inactive),–
Cn1cccc1/C=C1\SC(=S)N(NC(=O)c2ccc(Cl)cc2)C1=O,-12.2% (inactive),–
COc1ccc(C2CC(=O)Oc3ccc(C(C)(C)C)cc32)cc1 (stereo not drawn),-4.97% [at 0.00818 µM] (inactive),–
COc1cc(NC(=O)COC(=O)CSc2ccc3ccccc3c2)c(C)cc1[N+](=O)[O-],0.682% (inactive),–
COC(=O)N1C(/C=C/C=C/c2ccc(OC)cc2)=Cc2ccccc2C1CC(C)=O (stereo not drawn),1.56% [at 11.4 µM] (inactive),–
COC(=O)C1=C(C(=O)OC)[C@@H]2N(C)c3ccccc3[C@@]23C[C@@H](C(=O)OC)N(S(=O)(=O)c2cccs2)C3=N1,-1.35% [at 11.4 µM] (inactive),–
NC(=O)C[C@@H]1NC(=O)CNC(=O)c2cc([N+](=O)[O-])cc(I)c2NCCC(C(N)=O)NC1=O (stereo partly drawn),-10.2% (inactive),–
Cc1c(/C=N/N2C(=O)C3C4C=CC(C4)C3C2=O)c2ccccc2n1C (stereo not drawn),-0.415% (inactive),–
Cc1ccccc1-c1ccc(C(=O)O)s1,1.22% [at 0.00818 µM] (inactive),–
CCOC(=O)N1CCN(C(=O)C2CCN(Cc3ccc(OC)cc3OC)CC2)CC1,-2.84% (inactive),–
NS(=O)(=O)c1ccc(CNC(=O)c2ccc(Cl)cc2[N+](=O)[O-])cc1,-2.13% (inactive),–
COCCN1C(=O)N[C@@H](CCc2ccccc2)[C@H](C(C)=O)[C@H]1C,1.29% [at 11.4 µM] (inactive),–
Cc1ccc(S(=O)(=O)N(Cc2ccc(Cl)cc2)c2ccccc2C(=O)NCc2cccnc2)cc1,1.33% (inactive),–
CCOC(=O)C1=C(C)c2ccccc2OC1C(=O)OCC (stereo not drawn),1.63% [at 0.00818 µM] (inactive),–
N#Cc1ccsc1NC(=O)CN1CCN(S(=O)(=O)c2cc(Cl)ccc2Cl)CC1,-0.442% (inactive),–
Cn1cccc1/C=N/NC(=O)c1ccc(OC(F)(F)C(F)F)cc1,-1.04% (inactive),–
